# Experimental data reported in PubChem BioAssay (NCATS).
# Results filed as inconclusive are left out. A call without a number means that no potency is given here. Calls of active or inactive are those of the source. Calls follow the shape of the dose curve; as a rule, active = well fitted cell-killing curve with a large enough effect; inconclusive = small, poorly fitted or top-dose-only effect, or effect the other way; inactive = no such curve, though single readings can be large or run the other way.
# Experiment: Quantitative High-Throughput drug screen in 47 multiple myeloma cell lines against the NCATS MIPE library collection: LP1_DSMZ cell viability assay (AID 1918982); also: nearly all actives have a fitted effect of over 35% in size
# Conditions: LP1 myeloma viability, CellTiter-Glo ATP luminescence, 48 h; series mostly up to 45.8 µM
# Excerpt: PI: Beverly A. Mock Ph.D.
# Laboratory of Cancer Biology and Genetics,
# Center for Cancer Research, National Cancer Institute,
# National Institute of Health, Bethesda, Maryland
# Drug resistance and disease progression are common in multiple myeloma (MM) patients, underscoring the need for new therapeutic combinations. […] We hypothesized that effective combinations would reduce MYC expression and enhance p16 activity. […] These preclinical data identify potentially useful drug combinations for evaluation in drug-resistant MM and reveal potential mechanisms of combined drug sensitivity.
# Described herein is the primary MIPE qHTS used to cherrypick compounds. Validated compounds were then further tested for potential synergistic activiy.
# [1] Peat TJ, Gaikwad SM, Dubois W, Gyabaah-Kessie N, Zhang S, Gorjifard S, Phyo Z, Andres M, Hughitt VK, Simpson RM, Miller MA, Girvin AT, Taylor A, Williams D, D'Antonio N, Zhang Y, Rajagopalan A, Flietner E, Wilson K, Zhang X, Shinn P, Klumpp-Thomas C, McKnight C, Itkin Z, Chen L, Kazandijian D, Zhang J, Michalowski AM, Simmons JK, Keats J, Thomas CJ, Mock BA. Drug combinations identified by high-throughput screening promote cell cycle transition and upregulate Smad pathways in myeloma. Cancer Lett. 2023 Aug 1;568:216284. doi: 10.1016/j.canlet.2023.216284. Epub 2023 Jun 24. PMID: 37356470; PMCID: PMC10408729.
# SEQUENCE No. (e.g., 1, 2, 3, etc.); […] (e.g., Cells, Incubation, Reagent, etc.); VALUE and DESCRIPTION.
# 1; Cells; 5 uL; white, solid bottom 1536-well Greiner assay plate.
# 2; Compounds; 23 nL; Kalypsis pin tool (Wako USA) equipped with a 1536-well pin head to transfer to the assay plates.
# 3; Incubation; 48 hours; 37C incubation.
# 4; Reagent;5uL; CellTiter Glo (Promega).
# 5; Detector; 425V; Luminescence; Viewlux PerkinElmer.
# NOTES (numbers refer to Sequence numbers above)
# 1. The cell-based screening methods employed in this study were like those previously published. Briefly, the corresponding myeloma cell lines were screened in 1,536-well plates with 500 cells, 5-uL per well for inhibition of cell viability (assessed by measuring ATP levels with CellTiterGlo).
# 2. NCATS MIPE 4.0 library of approved and investigational drugs were added using the Kalypsis pin tool. Wells treated with DMSO only for 100% viability and media only for 0% viability were used as controls.
# 3. The assay plates were covered and incubated for 48 hours in a 37C, 5% CO2 incubator with controlled humidity.
# 4. After 48 hours, CellTilter-GloTM luminescent substrate mix (Promega) reagent was added to the assay plate and plates we incubated for 5 min at room temperature.
# 5. Signal was measured as median relative luminescence units on a ViewLux (PerkinElmer) multiplate reader.
# [1] Heske CM, Davis MI, Baumgart JT, Wilson K, Gormally MV, Chen L, Zhang X, Ceribelli M, Duveau DY, Guha R, Ferrer M, Arnaldez FI, Ji J, Tran HL, Zhang Y, Mendoza A, Helman LJ, Thomas CJ. Matrix Screen Identifies Synergistic Combination of PARP Inhibitors and Nicotinamide Phosphoribosyltransferase (NAMPT) Inhibitors in Ewing Sarcoma. Clin Cancer Res. 2017 Dec 1;23(23):7301-7311. doi: 10.1158/1078-0432.CCR-17-1121. Epub 2017 Sep 12. PMID: 28899971; PMCID: PMC6636827.
# Potency is read from the fitted curve at half-maximal effect.
row,Structure (SMILES),Potency
1,CC(N)C12CC3CC(CC(C3)C1)C2 (stereo not given),inactive
2,CC1=CC(=O)c2ccccc2C1=O,23.5 µM (active)
3,COc1ccccc1OCC(O)COC(N)=O (stereo not given),inactive
4,NCCCC(O)(P(=O)(O)O)P(=O)(O)O,inactive
5,O=C(N[C@H](CO)[C@H](O)c1ccc([N+](=O)[O-])cc1)C(Cl)Cl,inactive
6,CC(C)NCC(O)c1ccc(NS(C)(=O)=O)cc1 (stereo not given),inactive
7,Cc1nnc(NS(=O)(=O)c2ccc(N)cc2)s1,inactive
8,CCCCCCNC(=O)n1cc(F)c(=O)[nH]c1=O,11.8 µM (active)
9,Cc1noc(NS(=O)(=O)c2ccc(N)cc2)c1C,inactive
10,COCCCOc1cc(C[C@@H](C[C@H](N)[C@@H](O)C[C@H](C(=O)NCC(C)(C)C(N)=O)C(C)C)C(C)C)ccc1OC,inactive
11,CCCCc1oc2ccc(NS(C)(=O)=O)cc2c1C(=O)c1ccc(OCCCN(CCCC)CCCC)cc1,16.6 µM (active)
12,COc1cc(NCc2ccc3nc(N)nc(N)c3c2C)cc(OC)c1OC,1.48 µM (active)
13,O=S(=O)(O)CCS,inactive
14,O=C(O)c1cccnc1,inactive
15,C[C@@H](NCCCc1cccc(C(F)(F)F)c1)c1cccc2ccccc12,inactive
16,COc1c(N2CCNC(C)C2)c(F)cc2c(=O)c(C(=O)O)cn(C3CC3)c12 (stereo not given),inactive
17,O=NN(CCCl)C(=O)NC1CCCCC1,inactive
18,S=P(N1CC1)(N1CC1)N1CC1,inactive
19,O=c1cc(O)c(Cl)c[nH]1,inactive
20,CNCC[C@H](Oc1cccc2ccccc12)c1cccs1,18.7 µM (active)

row,Structure (SMILES),Potency
1,CCOCC(O)COc1ccc(NC(=O)CC[S+](C)C)cc1 (stereo not given),inactive
2,CC(C)C[C@H](NC(=O)[C@H](CCc1ccccc1)NC(=O)CN1CCOCC1)C(=O)N[C@@H](Cc1ccccc1)C(=O)N[C@@H](CC(C)C)C(=O)[C@@]1(C)CO1,0.0093 µM (active)
3,CC(=O)Oc1ccccc1C(=O)Nc1ncc([N+](=O)[O-])s1,21.5 µM (active)
4,C[C@@H](CN1CC(=O)NC(=O)C1)N1CC(=O)NC(=O)C1,inactive
5,CC(C)(C#N)c1cc(Cn2cncn2)cc(C(C)(C)C#N)c1,inactive
6,Nc1nc(N)c2nc(CNc3ccc(C(=O)NC(CCC(=O)O)C(=O)O)cc3)cnc2n1 (stereo not given),0.0296 µM (active)
7,Cn1c(=O)c2c(ncn2CC(O)CO)n(C)c1=O (stereo not given),inactive
8,NC(=O)c1cccnc1,inactive
9,Nc1nc(=S)c2[nH]cnc2[nH]1,7.43 µM (active)
10,COc1ccc2c(c1)c(CC(=O)OCC(=O)O)c(C)n2C(=O)c1ccc(Cl)cc1,inactive
11,O=C(O)c1cc(=O)[nH]c(=O)[nH]1,inactive
12,Cc1ccnc2c1NC(=O)c1cccnc1N2C1CC1,inactive
13,Oc1c(Cl)cc(Cl)c2cccnc12,26.4 µM (active)
14,Cc1cccc(Nc2ccncc2S(=O)(=O)NC(=O)NC(C)C)c1,inactive
15,Cc1ccc(S(=O)(=O)N[C@@H](Cc2ccccc2)C(=O)CCl)cc1,20.9 µM (active)
16,CNC(=O)c1cc(Oc2ccc(NC(=O)Nc3ccc(Cl)c(C(F)(F)F)c3)cc2)ccn1,20.9 µM (active)
17,O=S(=O)(c1cccc2cnccc12)N1CCCNCC1,inactive
18,NC(=O)c1ccc2[nH]ccc2c1,inactive
19,OC(Cn1cncn1)(Cn1cncn1)c1ccc(F)cc1F,inactive
20,COc1cc2nc(N3CCCN(C)CC3)nc(NC3CCN(Cc4ccccc4)CC3)c2cc1OC,4.69 µM (active)
